The list is not random: actives were taken first. Their share in the collection is about 7.4%.
FLuc counter – counter-screen for miR-21 project: firefly luciferase inhibitors or activators; 360,000 tested, 6.9% active; purified FLuc, Km substrates, luminescence inhibition; AID 588342; Potency, µM (top dose mostly 57.5 µM), without a hit: at the top dose activity change, negative = inhibition, hits mostly inhibitors; P08659;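 further: plate controls were vehicle for no effect and reference inhibitor for full effect; nearly all actives have a fitted effect of over 55% in size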
Target sequence (P08659 whole entry, looked up): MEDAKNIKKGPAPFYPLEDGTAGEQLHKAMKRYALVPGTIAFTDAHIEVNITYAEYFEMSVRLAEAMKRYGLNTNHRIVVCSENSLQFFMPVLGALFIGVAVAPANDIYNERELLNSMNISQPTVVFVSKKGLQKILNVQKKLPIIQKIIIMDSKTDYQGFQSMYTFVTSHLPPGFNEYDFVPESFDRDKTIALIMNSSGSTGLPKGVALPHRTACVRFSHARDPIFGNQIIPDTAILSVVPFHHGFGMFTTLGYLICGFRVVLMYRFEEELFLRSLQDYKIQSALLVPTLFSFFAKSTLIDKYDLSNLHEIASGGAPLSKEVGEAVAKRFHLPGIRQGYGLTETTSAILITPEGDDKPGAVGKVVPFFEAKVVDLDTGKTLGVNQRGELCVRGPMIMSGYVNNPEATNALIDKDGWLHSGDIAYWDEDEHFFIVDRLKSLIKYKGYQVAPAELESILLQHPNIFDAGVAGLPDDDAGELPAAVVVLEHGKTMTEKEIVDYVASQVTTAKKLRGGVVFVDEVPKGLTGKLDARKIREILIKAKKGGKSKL
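Purified P. pyralis luciferase (10nM final) with 10uM D-luciferin and 10uM ATP (Km levels) in 50mM Tris acetate pH 7.5, 10mM Mg acetate, 0.01% Tween-20, 0.05% BSA; qHTS 6-point titration, ~60 µM downward; luminescence read.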
ELG1 genotoxic – inducers of genotoxicity in HEK293T ELG1-luciferase cells; Potency, µM (top dose mostly 46 µM), for the others: top-dose activity change, positive = activation, hits mostly activators; HEK293T ELG1-luciferase reporter, luminescence, 16 h; 330,000 tested, 1.3% active; further: % of control where 0% means no effect; nearly all actives have a fitted effect of over 60% in size
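Step 1: seed 2,000 HEK293T ELG1-luciferase cells per well. Step 2: add compound or DMSO, incubate 16 hr at 37 °C. Step 3: ONE-Glo, 30 min at room temperature, read luminescence.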
NPC1 prom act – activators of NPC1 promoter; Huh7 NPC1 promoter luciferase reporter, 24 h; Potency, µM (top dose mostly 9.22 µM), inactives show at the highest dose activation, hits mostly activators; 320,000 tested, 2.4% active; further: % of control where 0% means no effect; nearly all actives have a fitted effect of over 60% in size
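Quantitative HTS used a cell-based reporter: Huh7 cells stably bearing the NPC1 promoter upstream of luciferase were treated with compounds for 24 h, and promoter activation was read as luminescence.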
Rab9 prom act – Rab9 promoter activation | Potency, µM (top dose mostly 9.22 µM), without a hit: at the top dose activation, negative = inhibition, actives largely listed as activators | Huh7 Rab9 promoter-luciferase reporter, luminescence, 24 h | 320,000 tested, 2.8% active | AID 485297; further: % of control where 0% means no effect; nearly all actives have a fitted effect of over 60% in size
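Huh7 cells stably carrying a Rab9 promoter-luciferase reporter, 1500 cells per well in OP-MEM I with 10% FBS, treated with compound 24 hours at 37C. Luciferase activity read by luminescence after 10 minutes with Amplite reagent.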
SMN2 splice enh – SMN2 splice variant enhancement; Potency, µM (highest dose often 46.1 µM), for inactives: at the highest dose activity change, positive = activation, most hits filed as activators; AID 1458; 210,000 tested, 2.8% active; HEK293 SMN2-luciferase splicing reporter, luminescence, 30-36 h; further: % of control where 0% means no effect; nearly all actives have a fitted effect of over 55% in size
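qHTS luciferase splicing reporter: luminescence rises when SMN2 exon 7 is included in transfected HEK293 cells. Compound exposure lasted 30-36 h at 37C, with 4.5 mM final sodium butyrate as control, followed by a ONE-Glo read.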
p53 reactivation – restores transcriptional activity of mutant p53. 320,000 tested, 0.063% active. Potency, µM (highest dose often 92.2 µM), without a hit: at the highest dose activity change, positive = activation, hits mostly activators. H1299 p53-A138V BP100-luciferase reporter, luminescence, 24 h; further: % of control where 0% means no effect; nearly all actives have a fitted effect of over 45% in size
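H1299 (p53-null), stable ts p53-A138V + BP100-Luc; 1000 cells/well, Opti-MEM/10% FBS; cpd 4 pt, 1:5; 24 h, 37 deg C, 5% CO2; detection reagent 10 min RT; luminescence.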
* = called active by the depositor; ? = inconclusive; . = not tested or not shown. The call rests on the fitted dose curve; in most records, active means well fitted curve in the direction sought with a large enough effect; inconclusive means small, poorly fitted or top-dose-only effect, or another doubt; inactive means no such curve, though single readings can be large; an effect the other way counts as inactive or inconclusive. Potency means the concentration at half of the fitted maximal effect.

SMILES | FLuc counter | ELG1 genotoxic | NPC1 prom act | Rab9 prom act | SMN2 splice enh | p53 reactivation
Oc1ccc(N=Nc2c(O)ccc3ccccc23)cc1 | 27µM* | -1% | 16% | 11% | -21% | 13%
COc1ccc(N2CCN(c3cnc4ccccc4n3)CC2)cc1 | 13µM* | ? | ? | ? | ? | 0%
CCCCn1c(N)c(N(CC(C)C)C(=O)CC2CCCC2)c(=O)[nH]c1=O | 10% | -4% | -4% | -2% | . | 4%
COc1ccc(C(CNC(=O)c2ccc(-c3nc4ccccc4s3)o2)N2CCCC2)cc1 (stereo not given) | 19µM* | -3% | -1% | 1% | . | 0%
CCOC(=O)c1cccc(NC(=O)/C=C/c2ccc3c(c2)OCO3)c1 | 1.9µM* | ? | 0.32µM* | 0.32µM* | ? | ?
Cc1cccc(N2CCN(c3ncnc4c3cnn4-c3ccc(Cl)cc3)CC2C)c1 (stereo not given) | -2% | . | . | . | . | .
CCCCOc1ccc(C2NC(=O)NC(C)=C2C(C)=O)cc1OCC (stereo not given) | -1% | -2% | 0% | 0% | 1% | -8%
Cc1ccc(/C=C2\SC(=S)N(CCC(=O)NCCCN3CCOCC3)C2=O)cc1 | ? | -8% | -2% | -2% | . | 18%
O=C(CCc1ccccc1)NCc1ccc2c(c1)OCO2 | 0% | -6% | 0% | 2% | . | -8%
CCOc1ccc(CCNC(=O)Cn2c(C)c3cnn(-c4ccccc4)c(=O)c3c2C)cc1 | 3% | . | . | . | -1% | .
COc1ccc(NC(=O)c2c(NCc3cccc(OC)c3)sc3c2CCC3)cc1 | -18% | . | . | . | . | .
N#Cc1ccc(C(=O)NC2CCCCCCC2)cc1 | 21µM* | ? | 1.8µM* | 1.4µM* | . | 35µM*
CCCOc1ncnc2c1[nH]c1ccc(C)cc12 | 1.2µM* | ? | 2.8µM* | ? | . | 16%
Cc1cc(-c2nc(-c3ccncc3)no2)ccc1[N+](=O)[O-] | 4.8µM* | ? | 2.2µM* | 4µM* | . | ?
N#C/C(=C\c1ccc(Cl)cc1)c1nc2ccccc2[nH]1 | -18% | . | . | . | 7% | .
COc1ccc(C2(Nc3cccc(C(=O)O)c3C)C(=O)c3ccccc3C2=O)cc1 | -16% | . | . | . | . | .
COc1cc(/C=N/NC(=O)c2ccc(-c3ccccc3)cc2)cc(OC)c1OC | 11µM* | -7% | 9% | 13% | 19% | -12%
O=Cc1ccc(N2Cc3ccccc3C2)cc1 | 12µM* | ? | -3% | 11% | . | ?
COc1ccc(C2=Nn3c(nnc3-c3cc(C)[nH]n3)SC2)cc1 | -1% | 21µM* | -8% | -2% | . | -5%
Cc1sc(NC(=S)Nc2ccc(F)cc2)c(C(N)=O)c1C | -2% | 2% | 0% | -11% | . | 4%
CC(=O)Nc1ccc2ccccc2c1 | ? | ? | 21% | 15% | 7% | 14%
COc1ccc(-c2nnc(NC(=O)c3cc(C)on3)s2)cc1 | 12µM* | ? | 9% | -1% | ? | ?
CSc1ccc(CNC(=O)c2ccc(NC(=O)c3nsc4ccccc34)cc2)cc1 | 6µM* | . | . | . | . | .
COc1ccc2nc(SCC(=O)c3ccco3)[nH]c2c1 | 5.4µM* | ? | 2.2µM* | 1.8µM* | ? | ?
O=C(O)c1ccc(-n2cc(C(=O)c3ccccc3O)cn2)cc1 | 15µM* | -12% | 10% | 12% | . | 2%
CS(=O)(=O)Nc1ccc(C2=NN(S(C)(=O)=O)C(c3ccc4nccnc4c3)C2)cc1 (stereo not given) | -14% | 7% | -1% | 12% | . | 8%
CCc1ccc2oc(-c3cc(N=Cc4cccc(OC)c4O)ccc3O)nc2c1 | 0.43µM* | ? | 4.5µM* | 4µM* | 14µM* | 13%
CCC(=O)c1ccc(-c2ccccc2)cc1 | 15µM* | ? | 3% | 2% | ? | ?
Cc1ccc(Nc2nc(CSc3nnc(-c4ccccc4)n3C)cs2)cc1 | 1.2µM* | ? | ? | ? | ? | ?
